Test results as given in PubChem BioAssay (Tox21).
Where “and” joins values, the source holds several entries; their conditions need not be identical. Identical values can stand only once. Results filed as inconclusive are left out. A call without a number means that no potency is given here. Calls of active or inactive are those of the source. Calls come from the whole dose curve; as a rule, active = well fitted cell-killing curve with a large enough effect in the repeat runs; inconclusive = weak or mixed curves, or effect the other way; inactive = no such curve, though single readings can be large or run the other way.

assay: qHTS assay to identify small molecule antagonists of the glucocorticoid receptor (GR) signaling pathway - cell viability counter screen (AID 720693); settings: GR-bla HeLa viability, CellTiter-Glo luminescence, 18 h, with 5 nM dexamethasone present; series mostly up to 58.5 µM; note: nearly all actives have a fitted effect of over 55% in size
From the text: National Center for Advancing Translational Sciences [NCATS]
NIH Chemical Genomics Center [NCGC]
U.S. Environmental Protection Agency [EPA]
National Institutes of Environmental Health Sciences [NIEHS]
National Toxicology Program [NTP]
U.S. Food and Drug Administration [FDA]
The Glucocorticoid receptor (GR) is one of the members of the nuclear receptor family of ligand-dependent transcription factors. GR plays a critical role in carbohydrate, protein and lipid metabolisms and programmed cell death. CellSensor GR-bla HeLa cell line (Invitrogen) contains a beta-lactamase reporter gene under the control of the glucocorticoid response element stably integrated into HeLa cells, a cervical cancer cell line that expresses glucocorticoid receptor. The activation of the reporter gene under culture conditions can be detected by fluorescence intensity. This cell line has been used to screen the Tox21 10K compound library and to identify the compounds that inhibit the GR signaling. The cytotoxicity of the Tox21 compound library against the GR-bla HeLa cell line was tested in parallel by measuring the cell viability using CellTiter-Glo assay in the same wells.
Tox21 Assay Protocol Summary:
The GR-bla HeLa cells were dispensed at 1500 cells/5 ul/well in 1536-well black wall/clear bottom plates using a Multidrop Combi (ThermoFisher Scientific, Waltham, MA) dispenser. After the assay plates were incubated at a 37 C/5% CO2 incubator for 4 hours, 23 nL of compounds dissolved in DMSO, positive controls or DMSO only was transferred to the assay plate by a pintool station (Kalypsys, San Diego, CA), followed by addition of 1 uL of dexamethasone (5 nM, final concentration in the well). The plates were incubated at 37 C for 18 hours. After 1 uL of LiveBLAzerTM B/G FRET substrate was added using a Flying Reagent Dispenser (Aurora Discovery, San Diego, CA), the plates were incubated at room temperature (RT) for 2 hours, and fluorescence intensity was measured by an Envision plate reader (PerkinElmer, Shelton, CT). After measurement of bla assay, 3 ul CellTiter-Glo (Promega, Madison, WI) was added to measure the cytotoxicity and the plates were then incubated at RT for 30 min. The luminescence was measured using a ViewLux (Perkin Elmer) plate reader.
Potency is the fitted concentration of half-maximal effect.

SMILES | Potency
CN(C)c1ccc(C(=O)c2ccc(N(C)C)cc2)cc1 | inactive
O=C(O)CC[N+](=O)[O-] | inactive
N#CCCCl | inactive
Cc1ccc2c(c1N)C(=O)c1ccccc1C2=O | inactive
Nc1ccc(-c2ccc(N)c(N)c2)cc1N | inactive
Cc1ccccc1[N+](=O)[O-] | inactive
CCCCCCCCOC(=O)c1ccccc1C(=O)OCCCCCCCC | inactive
N#CC(Br)Br | inactive
COc1ccc(C(CN(C)C)C2(O)CCCCC2)cc1 (stereo not given) | inactive
C=CC(=O)OCCO | inactive
O=c1oc2ccccc2c(O)c1C(CC(O)c1ccc(-c2ccc(Br)cc2)cc1)c1ccccc1 (stereo not given) | 23.9 µM (active) and 46.3 µM (active)
CCCCCCOC(=O)c1ccccc1C(=O)OCCCCCC | inactive
C#C[C@]1(O)CC[C@H]2[C@@H]3CCC4=CC(=O)CC[C@]4(C)[C@H]3CC[C@@]21C | inactive
Nc1ccc(-c2ccccc2)cc1 | inactive
C#CCOS(=O)OC1CCCCC1Oc1ccc(C(C)(C)C)cc1 (stereo not given) | 21.9 µM (active)
CCOCN(C(=O)CCl)c1c(C)cccc1CC | inactive
CCCCOCCOP(=O)(OCCOCCCC)OCCOCCCC | inactive
c1ccc(N=Nc2ccccc2)cc1 | inactive
Nc1ccncc1 | inactive
CCc1cccc(CC)c1N(COC)C(=O)CCl | inactive

SMILES | Potency
CC(C)(c1cc(Cl)c(O)c(Cl)c1)c1cc(Cl)c(O)c(Cl)c1 | inactive
Nc1c(Cl)cc([N+](=O)[O-])cc1Cl | inactive
c1ccc(-c2cccc(-c3ccccc3)c2)cc1 | inactive
C1=Cc2cccc3cccc1c23 | inactive
Nc1cccnc1 | inactive
C=C(C)C(=O)OCC1CO1 (stereo not given) | inactive
c1nc[nH]n1 | inactive
Cc1cc(Cl)ccc1OCCCC(=O)O | inactive
CC(C)c1ccc(CO)cc1 | inactive
O=C(NC(=O)c1c(F)cccc1F)Nc1ccc(Cl)cc1 | inactive
NCc1cccnc1 | inactive
CCC(C)(c1ccc(O)cc1)c1ccc(O)cc1 | inactive
CCOC(=O)C(C)OC(=O)c1cc(Oc2ccc(C(F)(F)F)cc2Cl)ccc1[N+](=O)[O-] (stereo not given) | inactive
CCC(C)(C)c1ccc(O)cc1 | inactive
NNC(N)=S | inactive
CC(C)NC(C)C | inactive
O=S(=O)(Oc1ccc(Cl)cc1)c1ccc(Cl)cc1 | inactive
CN(C)C(=O)Nc1ccc(Cl)cc1 | inactive
C=CCc1ccc2c(c1)OCO2 | inactive
O=[N+]([O-])c1cccc2ccccc12 | inactive
